The panel holds about 79,000 compounds, 15% with a hit somewhere; the sample as a whole holds those more often. Rule as the data show it: active = growth inhibition above about 70%; inactive = the rest.
Tests used:
[1] = NCI Yeast Anticancer Drug Screen. Data for the rad50 strain (AID 155);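 also: 0% = growth of vehicle-only cultures of the same strain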; details: S. cerevisiae rad50 strain growth inhibition; at 50.0 µM; stronger effect = higher value
How it was run: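 Compounds were tested on a yeast strain with an engineered DNA damage repair alteration; the reported value is growth inhibition normalised to vehicle treatment.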

[2] = NCI Yeast Anticancer Drug Screen. Data for the mec2-1 strain (AID 157); details: S. cerevisiae mec2-1 strain, at 50.0 µM, stronger effect = higher value
How it was run: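 Using mec2-1 yeast: add compound, measure growth, express inhibition versus vehicle-treated cultures.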

[3] = NCI Yeast Anticancer Drug Screen. Data for the sgs1 mgt1 strain (AID 161);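 also: 0% = growth of cultures given vehicle only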; details: S. cerevisiae sgs1 mgt1 strain, at 50.0 µM, stronger effect = higher value
How it was run: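 Compounds are added to genetically altered yeast, and growth is compared with cultures given vehicle alone to give percent inhibition.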

[4] = NCI Yeast Anticancer Drug Screen. Data for the cln2 rad14 strain (AID 165);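 also: 0% = growth equal to vehicle treated cultures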; details: S. cerevisiae cln2 rad14 strain, at 50.0 µM, stronger effect = higher value
How it was run: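 Yeast strain cln2 rad14, bearing defects in cell cycle control and DNA repair, serves as the test system; values reflect growth inhibition compared with vehicle.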

[5] = NCI Yeast Anticancer Drug Screen. Data for the bub3 strain (AID 167); details: S. cerevisiae bub3 mutant strain, at 50.0 µM, stronger effect = higher value
How it was run: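 Growth of a checkpoint-deficient yeast mutant is measured after compound exposure. Values represent inhibition relative to vehicle.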

[6] = NCI Yeast Anticancer Drug Screen. Data for the mlh1 rad18 strain (AID 175); details: S. cerevisiae mlh1 rad18 strain growth inhibition; at 50.0 µM; stronger effect = higher value
How it was run: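 Steps: expose repair-defective yeast to compound; measure growth; express inhibition against vehicle-treated controls.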

Measured: growth inhibition

CC(=O)NC1C(=O)N(c2ccccc2)N=C1C (stereo unspecified)
inactive: [1] 15.6% | [2] -6.05% | [3] -0.7% | [4] 22.6% | [5] -6.5% | [6] 9.85%

Cc1cccc(C)c1NC(=O)Nc1cccc(C(F)(F)F)c1
inactive: [1] -16.4% | [2] -29.4% | [3] -14.7% | [4] -22.4% | [5] -8.25% | [6] -17.8%

CCCOC(=O)CCBr
inactive: [1] -2.55% | [2] 10.1% | [3] -13.9% | [4] -57% | [5] -22.9% | [6] -8.1%

Nc1nc2c(ncn2C2OCC(O)C(O)C2O)c(=O)[nH]1 (stereo unspecified)
inactive: [1] 15.6% | [2] -9.7% | [3] -13.8% | [4] -6.15% | [5] 0.75% | [6] -2.3%

Cc1cc(C)c2c(c1)CC(C)(C)C(=O)OC2=O
inactive: [1] -16.2% | [2] -23.9% | [3] -9.65% | [4] 2.4% | [5] -10.3% | [6] -11.2%

COc1ccc(CNc2ccccc2)cc1OC
inactive: [1] -6% | [2] 7.95% | [3] -3% | [4] -33.6% | [5] -9.15% | [6] -40%

COc1ccc2c(c1)OC(C)(C)c1c-2n(C)c2c(F)cccc2c1=O
inactive: [1] 14.8% | [2] 8.7% | [3] 16.1% | [4] 14.2% | [5] 5.35% | [6] 29.8%

CC(=O)OC(COC(c1ccccc1)(c1ccccc1)c1ccccc1)C(OC(C)=O)C(COC(c1ccccc1)(c1ccccc1)c1ccccc1)OC(C)=O (stereo unspecified)
inactive: [1] -25.9% | [2] -8.4% | [3] -22.5% | [4] -18.8% | [5] -6.6% | [6] -15.1%

NC(=O)CNC(=O)[C@@H]1C[C@@H](OCCC(=O)O)CN1C(=O)OCc1ccccc1
inactive: [1] -32.2% | [2] -8.75% | [3] -24.5% | [4] 4.1% | [5] 14.5% | [6] 4.95%

Cc1ccc([N+](=O)[O-])cc1NC(=O)C(=O)C(C(=O)c1ccccc1F)C1OC(=O)c2ccccc21 (stereo unspecified)
inactive: [1] -3.1% | [2] 5.7% | [3] -14.4% | [4] 13.1% | [5] -1.1% | [6] -1.9%

Cc1cccc(C)n1
inactive: [1] -1.85% | [2] -22.1% | [3] -3.15% | [4] -1.85% | [5] -6.55% | [6] -21.4%

CSc1ccccc1N.[Cl][Cu][Cl]
inactive: [1] 28.8% | [2] 19.4% | [3] -2% | [4] 14.8% | [5] 28.1% | [6] 28.4%

CCOC(=O)CCC(NC(=O)c1ccc(Nc2cnc3ccc(C(F)(F)F)cc3n2)cc1)C(=O)OCC (stereo unspecified)
inactive: [1] 24.3% | [2] 6.45% | [3] 12.2% | [4] 14.1% | [5] 19.9% | [6] -23.8%

O=C(O)Cc1cc(CC(=O)O)cc(CC(=O)O)c1
inactive: [1] -3.8% | [2] -18.8% | [3] 6.05% | [4] 5.2% | [5] 1.6% | [6] -17.9%

Cc1cc(O)c(C(C)C)cc1CN1CCCCC1
inactive: [1] 0% | [2] -25.1% | [3] -14.2% | [4] 0.15% | [5] -2.85% | [6] -3.3%

CCCCC1(CN(C)C)C(=O)N(C)C(=O)N(C2CCCCC2)C1=O (stereo unspecified)
inactive: [1] 9.15% | [2] 10.2% | [3] 1.4% | [4] 21.9% | [5] -4.2% | [6] 9.6%

CCOC(=O)c1c(N)n(-c2ccccc2)c(=S)n(-c2ccccc2)c1=O
inactive: [1] -17% | [2] -24.4% | [3] -32.5% | [4] 14.6% | [5] -40.2% | [6] -41.4%

O=c1cc(S(=O)(=O)Cc2ccccc2)[nH]c(=O)[nH]1
inactive: [1] 43% | [2] 6.75% | [3] 0.2% | [4] -43.6% | [5] 8.35% | [6] 31.2%

CC(C)CC(=O)CCc1ccccc1
inactive: [1] -45% | [2] -19.9% | [3] -46.9% | [4] -6.35% | [5] -29.1% | [6] -3.55%

CC(=O)NC(Cc1ccccc1)c1ccccc1 (stereo unspecified)
inactive: [1] 17.1% | [2] -8.2% | [3] 11.1% | [4] 12.8% | [5] 21.6% | [6] 10.8%

CC(C)CCC[C@@H](C)[C@H]1CC[C@H]2C3=CC=C4C[C@H](OC(=O)c5ccccc5)CC[C@]4(C)[C@H]3CC[C@]12C
inactive: [1] 0.4% | [2] 5.5% | [3] 11% | [4] 3.7% | [5] -1.25% | [6] -10.2%

O=C1NC(N2CCCC(CO)C2)=N/C1=C\c1ccc(Cl)cc1 (stereo unspecified)
inactive: [1] 25.6% | [2] -10.9% | [3] -18.9% | [4] 23.6% | [5] -17.8% | [6] -19.1%

CC1SCC(C)(C)NC1=O (stereo unspecified)
inactive: [1] 3.85% | [2] 5.15% | [3] -3.95% | [4] -8.5% | [5] 5.7% | [6] 0.55%

CN(C)NC1=NS(=O)(=O)c2cc3c(cc2S1)N(N(C)C)C(=O)c1cc2c(cc1N(N(C)C)C3=O)SC(NN(C)C)=NS2(=O)=O
inactive: [1] -6.3% | [2] -22.5% | [3] -14.4% | [4] 2.35% | [5] 16.4% | [6] -2.9%

[O-][N+](=Nc1ccccc1Cl)c1ccccc1Cl
inactive: [1] 44% | [2] 16% | [3] 62.7% | [4] 4.15% | [5] 28.2% | [6] 31.2%

C=C1C(OC(C)=O)CC(OC(C)=O)C2(C)C(OC(C)=O)C(OC(C)=O)C3=C(C)C(OC(=O)/C=C/c4ccccc4)CC(C(OC(C)=O)C12)C3(C)C (stereo unspecified)
inactive: [1] 4.8% | [2] -12.1% | [3] 5.6% | [4] -4.75% | [5] 20.6% | [6] 15.6%

O=S1(=O)c2ccccc2NC(c2ccc3ccccc3c2)CC1c1ccccc1F (stereo unspecified)
inactive: [1] -25.3% | [2] -28.1% | [3] -47% | [4] 4.95% | [5] -18.4% | [6] -14.2%

CC(CO)(CO)N1C(=O)c2cccc3cc([N+](=O)[O-])cc(c23)C1=O
inactive: [1] 31.4% | [2] 29.1% | [3] 50.1% | [4] 31.1% | [5] 35.2% | [6] 14.3%

COC(=O)c1c(C(=O)OC)c2ccccn2c1-c1cc(OC)c(Br)c(=O)o1
inactive: [1] -0.2% | [2] -17.8% | [3] -7.6% | [4] -18.9% | [5] -4.15% | [6] -105%

COC1C(=O)CCC2(CO2)C1(O)C1(C)OC1CC=C(C)C (stereo unspecified)
inactive: [1] -22.9% | [2] -34.4% | [3] -31.6% | [4] -5.2% | [5] -28.2% | [6] -25.8%

NCCNC(c1ccccc1)C(O)c1ccccc1 (stereo unspecified)
inactive: [1] -8.7% | [2] -0.7% | [3] -1.25% | [4] -33.9% | [5] -41.2% | [6] -4.25%

NC(=O)C1(c2cccs2)CCCC1
inactive: [1] 4.9% | [2] 3.4% | [3] 6.5% | [4] -26.1% | [5] -12.3% | [6] 26.2%

COC(=O)CN1C(=O)OC(c2ccccc2)C1=O (stereo unspecified)
inactive: [1] -0.4% | [2] 1.15% | [3] -4.1% | [4] 8.15% | [5] -3.85% | [6] -13.4%

O=S(=O)(O)c1cc2nonc2c2ccccc12
inactive: [1] 2.75% | [2] -0.85% | [3] 12.9% | [4] 9.25% | [5] 0.9% | [6] -2.6%

Ic1ccccc1
inactive: [1] -0.9% | [2] 7.25% | [3] -41.4% | [4] -9.35% | [5] -45.8% | [6] -65.7%

O=C(CC1CCCCC1)OCC1CCCO1 (stereo unspecified)
inactive: [1] -7.1% | [2] -25.6% | [3] -18.4% | [4] -4.15% | [5] -6.95% | [6] 4.55%

O=C1NC(N2CCCC(CO)C2)=N/C1=C\c1cccs1 (stereo unspecified)
inactive: [1] 8.1% | [2] -6.8% | [3] -3.4% | [4] 3.25% | [5] -14.4% | [6] -39.7%

Cc1[nH]c(=O)c(C#N)c(C)c1-c1ccccc1
inactive: [1] 16.8% | [2] -3.9% | [3] -4.9% | [4] 4.9% | [5] -0.75% | [6] 1.85%

CC(C)OC1(c2ccccc2)c2cccc3cccc(c23)C1(O)c1ccccc1 (stereo unspecified)
inactive: [1] 18.2% | [2] -3.6% | [3] 22.8% | [4] 7.7% | [5] 3.35% | [6] 6.75%

C/C(=C(/O)c1ccc(Cl)cc1)c1nc2cc(Cl)cc([N+](=O)[O-])c2[nH]c1=O
inactive: [1] 37% | [2] 43.3% | [3] 24.6% | [4] -4.55% | [5] 18.9% | [6] 53.5%

CCCc1ncc(C[n+]2ccccc2C)c(N)n1
inactive: [1] 11.8% | [2] -15.1% | [3] 23.2% | [4] 25.4% | [5] 10.7% | [6] 8.25%

Reference: PubChem BioAssay (NCI)
